Sampled rows, rich in hits. Any-hit rate of the full collection: about 3.5%.
TEAD-YAP block: TEAD-YAP interaction inhibition; HEK-TIYL cells, TEAD-Gal4/YAP UAS-luciferase luminescence; inhibition, % at 9.12 µM; 640,000 compounds, 1.4% hits; in the data active means inhibition above about 32%;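 further: 0% = median of test compound wells and 100% = reference inhibitor wells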
FBW7 act: human FBW7 E3 ligase activation, primary screen; Q969H0; AlphaScreen FBW7–phospho-cyclin E peptide binding, activator screen; normalized activity (activation), % at 26.1 µM; 650,000 compounds, 0.13% hits; AID 1259310; in the data active means normalized activity above about 1.9%;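 further: purified mutant Fbw7 with reduced substrate affinity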
Target sequence (Q969H0 whole entry, looked up): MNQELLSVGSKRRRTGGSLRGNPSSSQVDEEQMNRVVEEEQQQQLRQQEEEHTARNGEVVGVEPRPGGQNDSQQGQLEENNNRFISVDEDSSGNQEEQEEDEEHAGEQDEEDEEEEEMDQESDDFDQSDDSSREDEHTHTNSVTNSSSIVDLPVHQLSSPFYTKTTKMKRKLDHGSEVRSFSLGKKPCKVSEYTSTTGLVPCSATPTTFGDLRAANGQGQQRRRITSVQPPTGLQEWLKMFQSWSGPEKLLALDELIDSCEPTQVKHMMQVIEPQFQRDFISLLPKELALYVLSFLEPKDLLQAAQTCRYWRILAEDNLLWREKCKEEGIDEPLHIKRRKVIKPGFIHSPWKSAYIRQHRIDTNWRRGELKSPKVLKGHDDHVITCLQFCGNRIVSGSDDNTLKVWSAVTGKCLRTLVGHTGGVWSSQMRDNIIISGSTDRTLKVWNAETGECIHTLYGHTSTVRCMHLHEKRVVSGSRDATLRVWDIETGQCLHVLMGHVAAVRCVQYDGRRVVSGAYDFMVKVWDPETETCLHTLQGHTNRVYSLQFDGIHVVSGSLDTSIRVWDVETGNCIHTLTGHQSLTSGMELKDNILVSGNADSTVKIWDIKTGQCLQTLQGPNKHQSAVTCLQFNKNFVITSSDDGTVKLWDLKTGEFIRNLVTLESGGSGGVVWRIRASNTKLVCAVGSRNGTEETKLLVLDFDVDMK
MITF inh: human MITF inhibition, primary screen | O75030 | AlphaScreen MITF homodimerization, bead proximity signal | inhibition, % at 2.6 µM | 650,000 compounds, 0.91% hits | AID 1259374; in the data active means inhibition above about 50%;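 further: 0% = vehicle wells with protein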
GPR151 activ: activators of human GPR151 | activation, % at 11.2 µM | 650,000 compounds, 1% hits | Q8TDV0 | AID 1508602 | PathHunter beta-arrestin GPR151 cells, luminescence; in the data active means activation above about 4.9%;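 further: 0% = median of compound wells and 100% = cells with positive control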
MITF inh conf: human MITF inhibition, confirmation; shares compounds with MITF inh; AID 1259372; inhibition, % at 2.6 µM; 4,700 compounds, 16% hits; AlphaScreen MITF homodimerization, biotin/His-MITF beads;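 active means inhibition above a cutoff derived from the DMSO control wells, cut at about 28% in these data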;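 further: 0% = MITF dimer wells with DMSO only; inhibitors lower the bead chemiluminescence by keeping MITF from dimerizing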
AlphaScreen DR: counter-screen: compounds optically interfering with AlphaScreen. shares compounds with MITF inh. AlphaScreen optical interference counterscreen, cell-free. IC50, µM. 480 compounds, 6% hits; call rule not given here
AlphaScreen intf2: optically interferes with AlphaScreen signal | LysRS AlphaScreen counterscreen, signal interference, triplicate | inhibition, % at 2.6 µM | 4,700 compounds, 7.6% hits | shares compounds with MITF inh;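 active means inhibition above a cutoff derived from the DMSO control wells, cut at about 30% in these data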
* hit, by the source's call.

`COC(=O)C(C(=O)OC)=C(/C=C/N(C)C)N(C)C` gave TEAD-YAP block -5, FBW7 act 0, MITF inh 74*, GPR151 activ 0, MITF inh conf 13 and AlphaScreen intf2 16.
For Fc1ccc(-c2cnn3c(NCCc4cccnc4)ccnc23)cc1Cl the results were TEAD-YAP block -62, FBW7 act 0, MITF inh -11 and GPR151 activ 1.
CCN1CCN(CCCOc2ccc(C)cc2Cl)CC1 was read as TEAD-YAP block -6, FBW7 act 0, MITF inh 68*, GPR151 activ 0, MITF inh conf 12 and AlphaScreen intf2 14.
Screening CCOC(=O)c1ccc(S(=O)(=O)NCCN2CCOCC2)cc1 returned TEAD-YAP block 4, FBW7 act 0, MITF inh 54*, GPR151 activ 0, MITF inh conf -5 and AlphaScreen intf2 -6.
For Cc1cc(CSC(=N)N)c(O)c(C)n1 the results were TEAD-YAP block -5, FBW7 act -1, MITF inh 65*, GPR151 activ -1, MITF inh conf 82*, AlphaScreen DR >6.5 and AlphaScreen intf2 14.
`COc1cccc(CN2CCC(=O)N(Cc3ccc(F)cc3)CC2)c1` gave TEAD-YAP block 1, FBW7 act 0, MITF inh 8 and GPR151 activ -1.
For COc1cc2nc(Nc3ccc(N4CCOCC4)cc3)nc(Nc3ccccc3)c2cc1OC the results were TEAD-YAP block 6, FBW7 act 0, MITF inh 8 and GPR151 activ 2.
Screening C/C=C/c1ccc(OCCOCCN(C)C)c(OC)c1 returned TEAD-YAP block 1, FBW7 act 0, MITF inh 70*, GPR151 activ -1, MITF inh conf -2 and AlphaScreen intf2 10.
CCOc1ccccc1N(C)C(=O)Cc1c(C(=O)O)[nH]c2ccccc12 was read as TEAD-YAP block 9, FBW7 act 0, MITF inh -4 and GPR151 activ 1.
For CC(C)(C)C(=O)Nc1nnc(SCC(=O)NO)s1 the results were TEAD-YAP block -22, FBW7 act 0, MITF inh 10 and GPR151 activ -2.
For c1ccc(Cc2nc3cnccn3c2NCc2ccc3c(c2)OCO3)cc1 the results were TEAD-YAP block 3, FBW7 act 0, MITF inh 68*, GPR151 activ 0, MITF inh conf 7 and AlphaScreen intf2 10.
`CCn1c(C)nc2cc(C(=O)NNC(=O)COc3cccc(Br)c3)ccc21` gave TEAD-YAP block 1, FBW7 act 0, MITF inh 86*, GPR151 activ 3, MITF inh conf 1 and AlphaScreen intf2 -2.
COc1ccc(O)c(C2=Nc3ccccc3N=C(c3ccc(F)cc3)C2)c1 was read as TEAD-YAP block -67, FBW7 act 0, MITF inh 9 and GPR151 activ 1.
CCC(=O)c1ccccc1OCCN1CCN(Cc2ccccc2)CC1 was read as TEAD-YAP block 14, FBW7 act 0, MITF inh 66*, GPR151 activ 1, MITF inh conf 7 and AlphaScreen intf2 3.
For CCOC(=O)C1CCN(c2cc(C)c3c(OC)cc(OC)cc3n2)CC1 the results were TEAD-YAP block 7, FBW7 act 0, MITF inh 20 and GPR151 activ -2.
`COc1ccc(CN2CCN(Cc3cccc(OC)c3OC)CC2)cc1` gave TEAD-YAP block -6, FBW7 act 0, MITF inh 75*, GPR151 activ -1, MITF inh conf 9 and AlphaScreen intf2 12.
Screening COc1ccc(CN2CCN(CCOc3ccc([N+](=O)[O-])c(C)c3)CC2)c(OC)c1OC returned TEAD-YAP block 6, FBW7 act 0, MITF inh 83*, GPR151 activ 0, MITF inh conf -2 and AlphaScreen intf2 9.
`CCOc1ccc(N=Cc2c(C)[nH]n(-c3ccccc3)c2=O)cc1` gave TEAD-YAP block 0, FBW7 act 0, MITF inh 1 and GPR151 activ 2.
Screening Clc1cc(N2CCN(c3ncccn3)CC2)ncn1 returned TEAD-YAP block -1, FBW7 act 1, MITF inh 2 and GPR151 activ -1.
Screening COc1ccc([N+](=O)[O-])cc1Nc1cnn(C23CC4CC(CC(C4)C2)C3)c(=O)c1Cl returned TEAD-YAP block -6, FBW7 act 1, MITF inh 51*, GPR151 activ -1, MITF inh conf 5 and AlphaScreen intf2 13.
For Cc1cccc(OCCOc2ccc(/C=C3/C(=N)N4N=C(Cc5ccccc5)SC4=NC3=O)cc2)c1 the results were TEAD-YAP block 8, FBW7 act 0, MITF inh 9 and GPR151 activ 0.
For C/C(CC(=O)Nc1ccc(I)cc1)=N\NC(=O)c1cccc(O)c1 the results were TEAD-YAP block 12, FBW7 act 0, MITF inh -2 and GPR151 activ 0.
`CCOC(=O)c1c(NC(=O)c2ccc(C)cc2)sc(C(=O)Nc2cc(C(F)(F)F)ccc2Cl)c1C` gave TEAD-YAP block -20, FBW7 act 0, MITF inh 5 and GPR151 activ 1.
`O=C(NCc1ccccn1)C1CCN(S(=O)(=O)N2CCC3(CC2)OCCO3)CC1` gave TEAD-YAP block 1, FBW7 act 0, MITF inh 52*, GPR151 activ 1, MITF inh conf 17 and AlphaScreen intf2 14.
COc1cccc(C(=O)N2CCN(Cc3ccccc3F)CC2)c1 was read as TEAD-YAP block 3, FBW7 act 1, MITF inh 58*, GPR151 activ -1, MITF inh conf 13 and AlphaScreen intf2 9.
For O=C(Cn1ccc2ccccc21)N1CCC(Cn2cnc3ccccc32)CC1 the results were TEAD-YAP block -8, FBW7 act 0, MITF inh -1 and GPR151 activ 0.
For CC(C)(C)c1ccc(C(=O)Nc2ccc3oc(-c4ccc(C(C)(C)C)cc4)nc3c2)cc1 the results were TEAD-YAP block -7, FBW7 act 0, MITF inh 9 and GPR151 activ 1.
For COc1ccc(/C=N/Nc2nnc3c(n2)[nH]c2ccc(Br)cc23)c(O)c1 the results were TEAD-YAP block -6, FBW7 act 0, MITF inh -3 and GPR151 activ 0.
Screening O=C(CNCCN1CCOCC1)N1CCc2ccccc2C1 returned TEAD-YAP block -6, FBW7 act 0, MITF inh 71*, GPR151 activ -1, MITF inh conf 3 and AlphaScreen intf2 1.
COc1ccc(CC(=O)N2CC(=O)Nc3ccccc32)cc1OC was read as TEAD-YAP block 25, FBW7 act 0, MITF inh 7 and GPR151 activ 0.

From PubChem BioAssay
